# Screening data: PubChem BioAssay, National Center for Advancing Translational Sciences (NCATS)
# The list is not random: actives were taken first. Their share in the collection is about 5.9%.
# ATXN viability: reduces viability in counter-screen for ATXN expression inhibitors | S2 cells (HEK-293 line with an ATXN2-luciferase reporter) viability, CellTiter-Fluor protease fluorescence, 24 h | Potency, µM (top dose mostly 56.7 µM), hits mostly cytotoxic | actives 0.49% (n = 400,000); note: nearly all actives have a fitted effect of over 40% in size
# KB-3-1 tox: KB-3-1 parental cell cytotoxicity | actives 1.4% (n = 400,000) | KB-3-1 viability, CellTiter-Glo ATP luminescence, 72 h | Potency, µM (highest dose often 46.1 µM), actives largely listed as cytotoxic; note: nearly all actives have a fitted effect of over 60% in size
#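 Screening of KB-3-1 cells (DMEM, 10% FBS, phenol-red free) ran from lowest to highest compound concentration; after 72 h at 37 °C viability was read luminescently and curves fitted.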
# ATXN2 expr inh: inhibitors of ATXN2 expression | HEK-293 ATXN2-luciferase reporter, luminescence, 24 h | actives 0.72% (n = 360,000) | Potency, µM (highest dose often 57 µM), usual class: inhibitors; note: nearly all actives have a fitted effect of over 55% in size
#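 qHTS (up to 57 uM final) was run with 24 h compound exposure of reporter cells at 37 °C. Each well was multiplexed: SteadyGlo luminescence measured ATXN2-luciferase expression after a fluorogenic Gly-Phe-AFC viability readout (25 uM final).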
# HepG2 viability: kills HepG2 cells in TGF-b inhibitor counter-screen. actives 0.76% (n = 410,000). HepG2 CAGA-GFP viability, ATP luminescence, 18 h. Potency, µM (doses to about 46.1 µM), most hits filed as cytotoxic. AID 588856
#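 CellTiter-Glo luminescence gave cytotoxicity after 18 hours at 37 degrees C. The cells were HepG2 CAGA-GFP in 1% FBS DMEM, stimulated with 500 pg/mL TGF-beta after compound addition. %Activity was normalised to no-cell wells (complete cell-killing) and DMSO (no toxicity), and curves were fitted and classified.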
# TGFb SMAD3 inh: TGF-b pathway inhibition; HepG2 CAGA-GFP TGF-b/SMAD3 reporter, GFP fluorescence, 18 h; TGF-beta stimulated, 500 pg/mL final; Potency, µM (highest dose often 46.1 µM), actives largely listed as inhibitors; actives 1.2% (n = 410,000); AID 588855; note: nearly all actives have a fitted effect of over 65% in size
#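 Read-out: total well GFP (ex488/em500-530) summed from mean per-cell fluorescence. Cells: HEPG2 CAGA-GFP, 1% FBS DMEM, 18 h at 37 degrees C with 500 pg/mL final TGF-beta. Unstimulated wells served as the full-inhibition control; stimulated DMSO wells = 0%.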
# KB-V1 cytotox: KB-V1 MDR subline cytotoxicity. actives 3.4% (n = 400,000). KB-V1 MDR cells viability, CellTiter-Glo, 72 h. Potency, µM (titrated, usually from 46.1 µM), actives largely listed as cytotoxic; note: nearly all actives have a fitted effect of over 60% in size
#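 Following 72 h at 37 degrees C with compound, KB-V1 cell viability was read by CellTiter-Glo luminescence, medium being phenol-red-free DMEM plus 10% FBS; concentration-response parameters came from normalized, curve-fitted qHTS data.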
# Hits are given with their value; – = inactive; ? = inconclusive; · = no result shown. Calls come from the whole dose curve; as a rule, active = well fitted curve in the direction sought with a large enough effect; inconclusive = small, poorly fitted or top-dose-only effect, or another doubt; inactive = no such curve, though single readings can be large; an effect the other way counts as inactive or inconclusive.
SMILES,ATXN viability,KB-3-1 tox,ATXN2 expr inh,HepG2 viability,TGFb SMAD3 inh,KB-V1 cytotox
O=C(O)Cn1cc(/C=C/[N+](=O)[O-])c2ccccc21,?,–,–,–,–,?
Cn1c(C(=O)NCc2ccc3c(c2)OCO3)cc2sccc21,–,–,–,–,–,16µM
COc1cc2cc(/C=C/C(=O)c3ccco3)c(Cl)nc2cc1OC,–,?,–,12.6µM,?,?
Cc1ccc(-c2c(C#N)c(N)n3c(nc4ccccc43)c2C#N)cc1,–,13µM,?,–,?,?
O=C(N/N=C/c1ccc([N+](=O)[O-])s1)c1ccncc1,–,–,?,12.6µM,?,–
Cc1ccc(S(=O)(=O)NCCC(=O)NCC(c2cccs2)N(C)C)cc1 (stereo not given),–,–,–,–,–,–
CSc1nc(SCC(=O)NC(c2ccccc2)c2ccccc2)c2c3c(sc2n1)CN(C)CC3,28.2µM,?,20µM,–,–,?
CN(C)Cc1c(C(=O)NCCOc2ccc(C(=O)NO)cc2)oc2ccccc12,·,·,–,·,·,·
CC1(C)Cc2c(c(N3CCCCC3)[nH]c(=S)c2C#N)CS1,–,–,–,–,–,12µM
O=c1cc(-c2cccc(F)c2)[nH]c2ccccc12,?,0.366µM,–,–,?,?
CCN1CCCC1CN(Cc1cc2ccc(C)cc2[nH]c1=O)C(=S)Nc1ccc(OC)cc1 (stereo not given),?,?,–,13µM,?,?
CN(C)C(=O)COC(=O)c1cccnc1Nc1ccccc1F,–,–,–,–,–,16µM
CCOc1ccc(-n2cc(C(=O)NCc3ccco3)c3cc(OC)c(OC)cc3c2=O)cc1,?,0.52µM,–,–,–,–
CN(C)c1ccc(/C=C/c2ccnc3ccc(F)cc23)cc1,·,–,·,–,–,–
O=C(c1ccccc1C(=O)N1CCN(c2ccccc2)CC1)N1CCN(c2ccccc2)CC1,–,–,–,–,–,–
COc1cccc(/C=N/Nc2ncnc3c2ncn3Cc2ccccc2)c1O,–,?,?,–,?,0.517µM
COc1cccc(CNC(=O)c2ccc(-c3nc(CSc4ccccc4)c(C)o3)cc2)c1,–,–,–,–,–,–
COC(=O)CNC(c1ccccc1)c1cc(Br)ccc1NC(=O)c1ccccc1 (stereo not given),?,–,?,–,?,–
CCc1ccc(OCC(=O)Nc2ccncc2)c(Br)c1,?,?,–,–,–,9.2µM
C#CCN(Cc1ccco1)C(=O)c1ccc(OC2CCN(Cc3ccccn3)CC2)cc1,–,–,–,–,–,16µM
Cc1cccc(Nc2ncc(NC(=O)c3cccc(F)c3)c(Nc3cccc(C)c3)n2)c1,–,–,–,–,?,–
CCCNC(=O)c1noc2c1CCc1cc(OC)ccc1-2,–,–,–,–,?,–
Cc1ncoc1C(=O)N1CCCC(CCC(=O)NCc2ccccc2F)C1 (stereo not given),–,?,–,–,–,?
COC(=O)c1ccc(C2c3c(oc4cc(C)c(C)cc4c3=O)C(=O)N2c2ccccn2)cc1 (stereo not given),–,–,–,–,–,–
CCOC(=O)C1=C(C)NC(=O)NC1/C(C)=C/c1ccccc1 (stereo not given),–,–,–,–,–,21µM
CCCN(CCC)C(=O)Cn1c(SCc2cccc(F)c2)nc2cccnc21,·,·,·,–,–,·
CCCCC(=O)NC(c1ccc(OC)cc1)c1ccc2cccnc2c1O (stereo not given),?,?,·,–,?,–
COc1ccc(S(=O)(=O)N(CC(=O)NCc2ccccc2)c2ccc(C)cc2)cc1OC,·,–,?,–,?,–
